# TRPM1 prom inh: reduces MITF-dependent TRPM1 promoter luciferase signal; inhibition, % at 12.5 µM; SK-MEL-5 TRPM1 promoter luciferase, 24 h; actives 0.83% (n = 330,000);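 active = mean inhibition across replicates of 60% or more, whatever share of single replicates reaches that level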
# Shn3 3UTR inh: inhibitors of Schnurri-3 3'UTR reporter in osteoblasts. Clone20 osteoblast Shn3 3'UTR firefly luciferase, 24 h. inhibition, % at 12.5 µM. actives 0.52% (n = 360,000). AID 588674;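 active = mean inhibition of at least 75% with every replicate also reaching 75%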;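 also: 0% = median of neutral control wells and 100% = pilot-screen positive control compound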
# LMP1 NFkB inh: Epstein-Barr LMP1 NF-kappaB reporter inhibition; inhibition, % at 12.5 µM; LMP1-induced NF-kappaB luciferase reporter cells, luminescence; actives 0.69% (n = 350,000); AID 504558; in the data active = inhibition above about 41%;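 also: 0% = neutral control wells and 100% = reference inhibitor control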
# Peg3 promoter: Peg3 promoter activity inhibition; HeLa PEG-Prom luciferase reporter, luminescence, overnight; actives 1.7% (n = 360,000); inhibition, % at 20 µM; AID 588405;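 active = inhibition of at least 50% at 20 µM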
# KKLEB cytotox: reduces viability of KKLEB cystic fibrosis airway cells; actives 0.36% (n = 360,000); activity change (cytotoxicity), % at 5 µM; KKLEB CF airway cells viability, ATPlite luminescence, overnight; active compounds read low; cells stimulated with P. aeruginosa culture filtrate; AID 602141;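 active = corrected activity change at or below -50% at 5 µM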
# CF NFkB block: inhibitors of cystic fibrosis induced NF-kB; inhibition, % at 5 µM; actives 0.86% (n = 360,000); KKLEB NF-kB-GFP reporter, PAF-induced, GFP fluorescence overnight;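 active = at least 50% inhibition at 5 µM, scaled per plate between neutral and stimulator controls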;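 also: PAF is a Pseudomonas aeruginosa culture filtrate used as stimulus; plate controls were PAF-stimulated DMSO wells for no effect and unstimulated DMSO wells for full effect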
# An asterisk follows results filed as active; · = not tested or not shown. Most compounds without a hit are left out; they make up all but 2.9% or so of the library.
SMILES,TRPM1 prom inh,Shn3 3UTR inh,LMP1 NFkB inh,Peg3 promoter,KKLEB cytotox,CF NFkB block
Cc1cccc(C)c1-n1nnnc1C(c1ccccc1)N1CCC2(CC1)C(=O)NCN2c1ccccc1 (stereo unspecified),·,9.3,·,45.8,-45.8,39.7
CCC(c1nnnn1C1CCCC1)N1CCC2(CC1)C(=O)NCN2c1ccccc1 (stereo unspecified),·,1.3,·,11.3,-4.5,16.6
O=c1[nH]c(CN2CC=C(c3ccccc3)CC2)nc2scc(-c3ccccc3)c12,3.7,8.0,-2.3,23.7,9.8,-14.6
CCC(c1nnnn1C1CCCCC1)N1CCC2(CC1)C(=O)NCN2c1ccccc1 (stereo unspecified),·,-0.2,·,13.9,-4.9,-23.4
CCOc1ccc(-n2c(-c3ccoc3)nc3ccccc3c2=O)cc1,-5.0,-0.5,-3.2,17.7,1.9,8.2
O=C(CF)N(O)c1ccc(C=Cc2ccccc2)cc1,-19.1,-2.9,87.9*,-322.1,-12.8,-14.2
Fc1ccccc1CNC1CN2CCC1CC2 (stereo unspecified),4.0,5.2,-6.3,0.2,-10.5,6.7
Ic1ccccc1CN[C@@H]1C2CCN(CC2)[C@@H]1C(c1ccccc1)c1ccccc1,-6.7,-18.3,-16.8,86.0*,-7.9,42.2
O=C1NCN(c2ccccc2)C12CCN(C(c1cccc3ccccc13)c1nnnn1Cc1ccccc1)CC2 (stereo unspecified),·,-14.3,·,28.0,-11.3,41.7
CCOc1ccc(-c2c(C)n(-c3ccc(OCC)cc3)c3[n+]2CCCCC3)cc1,76.2*,88.1*,34.6,50.8*,-10.3,36.0
O=c1[nH]c2ccccc2n1C1CCN(C(c2nnnn2-c2ccc3c(c2)OCCO3)C2CC2)CC1 (stereo unspecified),·,12.2,·,77.9*,-86.6*,84.1*
CCN(CC)c1ccc(CNCCc2ccc(F)cc2)cc1,-0.4,16.5,-19.9,63.7*,-8.1,8.5
C[C@]12CCC(=O)C[C@H]1CC[C@@H]1[C@@H]2CC[C@]2(C)C(=O)CC[C@@H]12,-9.4,18.9,1.9,-10.4,-1.8,15.8
O=C1NC(=O)C(C2CCCCCC2)C(=O)N1,-2.0,-25.5,-1.5,18.1,-0.3,9.6
O=c1[nH]c2ccccc2n1C1CCN(C(CCc2ccccc2)c2nnnn2C2CCCC2)CC1 (stereo unspecified),·,47.9,·,87.3*,-95.7*,84.3*
Nc1ccc(-c2ccc(N)cc2)cc1,-14.9,-5.5,-5.2,-46.7,-8.2,33.3
CC(=O)O/C(=C1\CC2C3CC=C4CC(OC(C)=O)CCC4(C)C3CCC2(C)C1=O)C(F)(F)F (stereo unspecified),14.3,60.5,17.7,63.1*,8.9,7.9
O=C1NC(=S)NC(=O)C1c1ccccc1,-7.3,-23.3,-9.1,0.9,-4.1,21.4
CN(C)C(=S)SSC(=S)N(C)C,57.8,55.3,13.2,55.9*,10.7,-3.1
CCOC(=O)CNC(=O)N1Cc2cc(N3CCOCC3)ccc2-n2nncc2C1,·,-1.0,·,15.0,-8.2,-14.9
Cc1cccc(C)c1-n1nnnc1C(C1CC1)N1CCC2(CC1)C(=O)NCN2c1ccccc1 (stereo unspecified),·,-16.9,·,30.3,-3.6,3.7
C=CCNC(=S)N1Cc2cc(Br)ccc2-n2nncc2C1,·,6.8,·,0.7,-5.9,-2.9
CSCCC(c1nnnn1C(C)(C)C)N1CCC2(CC1)C(=O)NCN2c1ccccc1 (stereo unspecified),·,-3.3,·,5.5,-5.8,-1.3
C[C@]12CC[C@@H](O)CC1=CC(=O)C1C2CC[C@]2(C)C(=O)[C@H](O)CC12 (stereo partly specified),·,-4.9,-1.3,5.8,18.7,-25.9
O=C1NCN(c2ccccc2)C12CCN(C(c1cccs1)c1nnnn1-c1ccc3c(c1)OCCO3)CC2 (stereo unspecified),·,-0.5,·,39.3,-24.7,0.5
SMILES,TRPM1 prom inh,Shn3 3UTR inh,LMP1 NFkB inh,Peg3 promoter,KKLEB cytotox,CF NFkB block
CCCCn1nnnc1C(CC)N1CCC2(CC1)C(=O)NCN2c1ccccc1 (stereo unspecified),·,-19.3,·,3.4,13.4,-14.3
COC(=O)C1=C(c2ccc(C(C)=O)cc2)C[C@@H]2CC[C@H]1N2C(=O)N1CCC(O)CC1,-3.7,-5.4,2.9,-7.0,-22.6,27.0
C[C@H](CO)N1C[C@H](C)[C@H](CN(C)C(=O)Oc2ccccc2)OCc2cnnn2CCCC1=O,·,-15.0,3.7,-7.0,9.6,-11.8
COC(=O)[C@@H]1[C@@H](C(=O)OC)C2(c3ccccc3-c3ccccc32)N(c2ccc(Cl)cc2)N1C#N,93.0*,79.2,29.8,106.9*,-74.8*,92.2*
O=c1[nH]c2ccccc2n1C1CCN(C(c2cccs2)c2nnnn2-c2ccc3c(c2)OCCO3)CC1 (stereo unspecified),·,61.0,·,76.6*,-79.4*,87.1*
C=CCn1c(O)c(C(C)=NCc2cc(OC)cc(OC)c2)c(=O)[nH]c1=O,32.5,71.8,20.8,53.8*,8.0,-15.1
N#C/C=C/C#N,18.2,5.3,-2.0,-8.7,-3.5,15.3
COc1ccc(-n2nnnc2C(c2ccccc2)N2CCC(n3c(=O)[nH]c4ccccc43)CC2)cc1 (stereo unspecified),·,2.4,·,64.3*,-70.1*,81.4*
COC(=O)C[C@]1(C(=O)OC)CN(C#N)N(c2ccc(Cl)cc2)C12c1ccccc1-c1ccccc12,95.9*,97.2*,89.9*,102.9*,-96.5*,88.2*
O=c1[nH]c2ccccc2n1C1CCN(C(c2ccccc2)c2nnnn2-c2ccc3c(c2)OCCO3)CC1 (stereo unspecified),·,73.2,·,68.2*,-86.7*,84.1*
CSCCC(c1nnnn1-c1ccc2c(c1)OCCO2)N1CCC(n2c(=O)[nH]c3ccccc32)CC1 (stereo unspecified),·,73.0,·,74.7*,-83.7*,86.2*
O=C1NCN(c2ccccc2)C12CCN(C(c1nnnn1-c1ccc3c(c1)OCCO3)C1CC1)CC2 (stereo unspecified),·,-2.8,·,21.8,-13.0,-4.8
O=c1[nH]c(CN2CC=C(c3ccccc3)CC2)nc2cc(C(F)(F)F)ccc12,-4.1,15.7,44.1*,-20.6,-8.4,0.6
C=CCn1c(O)c(C(C)=NCc2cccnc2)c(=O)[nH]c1=O,2.9,0.1,6.3,21.9,1.0,-26.1
COC1CCC(OC2CC(C3(C)CCC4(CC(O)C(C)C(C(C)/C=C(\C)C(=O)C(C)CC(C)C(=O)O)O4)O3)OC3(OC(C4OC(O)(CO)C(C)CC4C)CC3C)C2C)OC1C (stereo unspecified),84.4*,79.0,-10.5,97.8*,-75.4*,81.9*
N#CC1c2ccccc2-n2nncc2CN1C(=O)c1ccccc1F (stereo unspecified),·,4.9,·,-13.2,9.4,4.6

# Compound activity from PubChem.
